The values below come from PubChem BioAssay.

A short description of experiment [1]: rapamycin-like changes in RPL19A-GFP expression – cell-based, S. cerevisiae, multiplex flow cytometry, primary screen (AID 1862; in the data active means percent of DMSO control GFP below about 86%;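 further: lower values mimic rapamycin by blocking the RPL19A rise seen in DMSO cells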). The conditions noted are these: S. cerevisiae RPL19A-GFP strain, flow cytometry fluorescence, 3 h; at 10 µM; stronger effect = lower value.
The nature of experiment [2]: TOR pathway GLN3 branch reporter MEP2-GFP changes – S. cerevisiae, multiplex flow cytometry, primary screen (AID 1867;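 active means GFP response, as percent of the DMSO control, above the screen-wide mean plus 3 SD, about 139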;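 further: median GFP channel fluorescence of barcode-gated MEP2-GFP cells measured by flow cytometry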). The conditions noted are these: S. cerevisiae MEP2-GFP strain, 3 h, at 10 µM, stronger effect = higher value, 100% means same as DMSO wells.
A short description of experiment [3]: TOR pathway RTG branch CIT2 reporter changes – S. cerevisiae, GFP fusion, multiplex flow cytometry, primary screen (AID 1870;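 active means percent response above a set limit, the screen-wide mean plus 3 SD, cut at about 130% in these data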;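 further: barcoded CIT2-GFP strain pooled with four other GFP strains with rapamycin as positive control; median GFP fluorescence per well over plate mean of DMSO wells so 100% = DMSO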). Conditions: S. cerevisiae CIT2-GFP expression, 3 h, at 10 µM, stronger effect = higher value.
Experiment [4] is described as follows: TOR pathway LAP4-GFP level changes – S. cerevisiae, multiplex flow cytometry, primary screen (AID 1873;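 active means GFP signal, as percent of the solvent control, above the screen mean plus 3 SD, about 149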). Conditions: S. cerevisiae LAP4-GFP expression, 3 h, at 10 µM, stronger effect = higher value.
Experiment [5] can be described thus: yeast AGP1-GFP level changes, GLN3 branch – cell-based, multiplex flow cytometry, S. cerevisiae, primary screen (AID 1887;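 active means GFP signal above the screen-wide mean plus 3 SD, that is over about 124.5% of the solvent control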;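 further: AGP1-GFP fusion strain of S. cerevisiae within a five-strain barcoded multiplex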). Conditions: 3 h, at 10 µM, stronger effect = higher value.
Experiment [6] in a line: reduced mouse 2C T cell binding to pMHC/ICAM-1 vesicles – MLPCN validation set, flow cytometry, LFA-1/ICAM-1 modulator project, pilot screen (AID 2523;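 active means response below a set limit, under 55% cells CD8-positive and vesicle-bound, and CD8 cells' 90th-percentile brightness under 279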;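 on vesicle binding response: mean PE anti-B7-1 fluorescence of CD8+ cells relative to row control; 100% = QL9-loaded vesicles with DMSO vehicle in the same plate row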). Conditions: 2C mouse CD8+ T cells, at 7 µM, stronger effect = lower value; double positive events: measured here: CD8+/vesicle+ event percentage.
In experiment [7] the target is Integrin beta-1 (Homo sapiens) + Integrin alpha-4 (Homo sapiens) (UniProt P13612+P05556). Put plainly: alpha4beta1 integrin LIBS antibody binding reduction – U937 cells, HUTS-21 mAb, flow cytometry, validation set, VLA-4 allosteric modulator project, pilot screen (AID 2674).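 Further: antibody binding induced by the VLA-4 ligand LDV present at three times its Kd; 0% = LDV ligand with antibody and no compound and 100% = antibody without LDV.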 Conditions: HUTS-21 LIBS mAb binding, at 6.7 µM, stronger effect = higher value, binding induced by LDV ligand.

Experiment [8] in a line: calorie-restriction mimetic ROS inhibitors, yeast – validation compound set, pilot screen (AID 2706;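 active means superoxide response below 65% of plate, a cut near 3 SD across the whole screen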;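 further: yeast exposed to compound for one week at 30 degrees C before staining; 100% = mean of all compound wells on the same plate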). The conditions noted are these: S. cerevisiae aging, superoxide DHE fluorescence; at 10 µM; stronger effect = lower value.
Experiment [9] addresses Beta-adrenergic receptor kinase 1 (Homo sapiens) (UniProt P25098). In words: GRK2 binders displacing RNA aptamer, biochemical, validation, human GRK2, bead flow cytometry (AID 488806;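 active means aptamer binding inhibition above 30%, about 3 SD of noise from non-fluorescent compounds; inactive means inhibition at or below 30%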). Conditions: bead-bound GRK2, FAM-aptamer displacement, at 10 µM, stronger effect = higher value.
Experiment [10] has as its target Beta-2 adrenergic receptor (Homo sapiens) (UniProt P07550). Put plainly: agonist-induced loss of surface beta2AR – cell-based, FAP fluorogen, flow cytometry, validation set, pilot screen (AID 504459;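 active means percent response above 42, roughly 3 SD of non-fluorescent test compounds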;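 further: agonist-driven loss of surface beta2AR via internalization measured by FAP dye flow cytometry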). The conditions noted are these: Am2.2-beta2AR cells, at 10 µM, stronger effect = higher value.
Experiment [11] concerns the target AP-2 complex subunit beta (Homo sapiens) (UniProt P63010). Put plainly: beta-arrestin/AP2 interaction blockers – biochemical, validation set, GST-AP2 beads, flow cytometry, pilot screen (AID 504541;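 active means inhibition above 54%, about 3 SD of non-fluorescent compounds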;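 further: AP2 carries R879A mutation and is captured from E. coli lysate; bead-bound FITC arrestin peptide fluorescence measuring arrestin peptide binding to AP2; 0% = DMSO wells and 100% = excess unlabeled arrestin peptide control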). Conditions: FITC arrestin peptide, at 10 µM, stronger effect = higher value, AP2 beta2 appendage fragment, R879A mutant.
A short description of experiment [12]: cytosolic pH regulators acting via V-ATPase – S. cerevisiae, pHLuorin, HTS validation (AID 504600; in the data active means response above about 15%;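 further: plate controls were DMSO for no effect and reference compound for full effect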). Conditions: V-ATPase proton transport, at 10 µM, stronger effect = higher value.
The subject of experiment [13] is anti-desmoglein-3 scFv antibody binding to human DSG3. Put plainly: blockers of pathogenic pemphigus antibody–desmoglein-3 binding – biochemical, validation compound set, bead-based, flow cytometry, pilot screen (AID 588368;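 active means binding below the plate cutoff, the plate median minus 3 SD, with a reading above zero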;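 further: signal is the median channel fluorescence of bead-bound GFP antibody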). The conditions noted are these: Protein G beads, DSG3-Fc, scFv-GFP binding, at 10 µM, stronger effect = lower value.
The nature of experiment [14]: Nile Red efflux blockade in pump-expressing yeast – validation compound set, multiplex, phenotypic, pilot screen (AID 588506;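 active means efflux inhibition above 0.42, the validation set average plus 4 SD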;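 further: Nile Red retained in cells so higher fluorescence means more efflux inhibition; 0 = negative control wells and 1 = enniatin B 25 µM full block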). The conditions noted are these: S. cerevisiae pump-expressing triplex, Nile Red efflux flow cytometry; at 10 µM; stronger effect = higher value; the pumps come from Candida albicans.
Experiment [15] deals with ATP-binding cassette sub-family B member 6 (Homo sapiens) (UniProt Q9NP58). In words: blockers of ABCB6-driven porphyrin uptake – K562-ABCB6 cells, flow cytometry, validation set, pilot screen (AID 588550;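 active means inhibition above the screen-wide mean plus 3 SD, about 51%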;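 further: 0% = DMSO wells and 100% = benzethonium chloride 70 µM positive control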). The conditions noted are these: K562-ABCB6 porphyrin accumulation, 1 h, at 10 µM, stronger effect = higher value.
Experiment [16] in a line: AML differentiation inducers, ER-HoxA9 marrow cells – cell-based, GFP/MAC1 double positive, flow cytometry, validation set, primary screen (AID 588685;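 active means differentiation response of at least 50%, scaled between solvent and reference control, from cells with both markers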;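 further: compound exposure lasts four days before antibody staining and flow analysis; 0% = DMSO wells and 100% = 5 µM fulvestrant positive control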). Conditions: stronger effect = higher value, normalized: vehicle 0, fulvestrant 100.

The structures appear in SMILES notation. Results filed as inconclusive are left out. Calls of active or inactive are those of the source.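 How the source made its calls, unless noted: active means inhibition above 50%, about 3 SD of the validation set; inactive means the rest.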

Beta-adrenergic receptor kinase 1 (Homo sapiens), sequence (P25098 whole entry, looked up): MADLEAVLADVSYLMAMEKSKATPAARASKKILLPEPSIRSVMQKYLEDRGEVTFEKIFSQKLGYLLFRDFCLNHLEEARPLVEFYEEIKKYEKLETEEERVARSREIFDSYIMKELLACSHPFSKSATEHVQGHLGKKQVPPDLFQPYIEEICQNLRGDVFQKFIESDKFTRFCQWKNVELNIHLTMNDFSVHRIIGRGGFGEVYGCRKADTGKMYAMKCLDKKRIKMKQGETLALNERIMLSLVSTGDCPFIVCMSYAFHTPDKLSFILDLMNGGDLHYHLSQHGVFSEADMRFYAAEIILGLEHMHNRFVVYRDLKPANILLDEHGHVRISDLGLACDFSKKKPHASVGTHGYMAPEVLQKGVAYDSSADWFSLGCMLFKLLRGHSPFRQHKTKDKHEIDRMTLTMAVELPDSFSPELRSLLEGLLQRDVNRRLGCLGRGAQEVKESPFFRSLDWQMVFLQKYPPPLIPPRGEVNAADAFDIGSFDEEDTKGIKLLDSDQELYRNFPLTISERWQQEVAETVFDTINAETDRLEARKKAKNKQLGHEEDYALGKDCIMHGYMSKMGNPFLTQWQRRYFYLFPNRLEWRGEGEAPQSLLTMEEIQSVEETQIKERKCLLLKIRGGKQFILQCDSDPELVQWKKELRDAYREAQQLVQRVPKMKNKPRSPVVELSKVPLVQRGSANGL
ATP-binding cassette sub-family B member 6 (Homo sapiens), sequence (Q9NP58 whole entry, looked up): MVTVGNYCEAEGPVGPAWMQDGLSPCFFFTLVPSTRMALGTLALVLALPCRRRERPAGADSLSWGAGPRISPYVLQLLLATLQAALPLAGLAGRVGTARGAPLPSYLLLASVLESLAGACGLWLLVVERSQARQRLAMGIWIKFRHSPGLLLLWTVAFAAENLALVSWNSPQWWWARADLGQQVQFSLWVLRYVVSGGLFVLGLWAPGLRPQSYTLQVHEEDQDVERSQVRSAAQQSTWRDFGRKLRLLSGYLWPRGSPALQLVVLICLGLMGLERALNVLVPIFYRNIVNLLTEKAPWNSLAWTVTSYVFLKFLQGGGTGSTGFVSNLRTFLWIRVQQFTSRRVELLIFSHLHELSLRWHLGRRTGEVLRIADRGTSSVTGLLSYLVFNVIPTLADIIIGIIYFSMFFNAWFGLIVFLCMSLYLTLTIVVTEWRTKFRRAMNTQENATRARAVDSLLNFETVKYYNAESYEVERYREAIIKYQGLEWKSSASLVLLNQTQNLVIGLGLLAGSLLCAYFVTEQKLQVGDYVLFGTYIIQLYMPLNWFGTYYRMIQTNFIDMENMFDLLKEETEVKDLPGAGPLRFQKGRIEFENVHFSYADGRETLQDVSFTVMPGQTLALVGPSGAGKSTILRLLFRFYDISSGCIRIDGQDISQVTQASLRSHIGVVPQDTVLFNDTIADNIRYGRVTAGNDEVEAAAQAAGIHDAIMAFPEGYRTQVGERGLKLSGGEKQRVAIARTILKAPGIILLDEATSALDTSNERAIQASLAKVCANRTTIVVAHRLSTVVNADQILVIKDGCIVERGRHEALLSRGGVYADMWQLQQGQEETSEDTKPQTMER
Integrin beta-1 (Homo sapiens) + Integrin alpha-4 (Homo sapiens), sequence (P05556 whole entry, looked up): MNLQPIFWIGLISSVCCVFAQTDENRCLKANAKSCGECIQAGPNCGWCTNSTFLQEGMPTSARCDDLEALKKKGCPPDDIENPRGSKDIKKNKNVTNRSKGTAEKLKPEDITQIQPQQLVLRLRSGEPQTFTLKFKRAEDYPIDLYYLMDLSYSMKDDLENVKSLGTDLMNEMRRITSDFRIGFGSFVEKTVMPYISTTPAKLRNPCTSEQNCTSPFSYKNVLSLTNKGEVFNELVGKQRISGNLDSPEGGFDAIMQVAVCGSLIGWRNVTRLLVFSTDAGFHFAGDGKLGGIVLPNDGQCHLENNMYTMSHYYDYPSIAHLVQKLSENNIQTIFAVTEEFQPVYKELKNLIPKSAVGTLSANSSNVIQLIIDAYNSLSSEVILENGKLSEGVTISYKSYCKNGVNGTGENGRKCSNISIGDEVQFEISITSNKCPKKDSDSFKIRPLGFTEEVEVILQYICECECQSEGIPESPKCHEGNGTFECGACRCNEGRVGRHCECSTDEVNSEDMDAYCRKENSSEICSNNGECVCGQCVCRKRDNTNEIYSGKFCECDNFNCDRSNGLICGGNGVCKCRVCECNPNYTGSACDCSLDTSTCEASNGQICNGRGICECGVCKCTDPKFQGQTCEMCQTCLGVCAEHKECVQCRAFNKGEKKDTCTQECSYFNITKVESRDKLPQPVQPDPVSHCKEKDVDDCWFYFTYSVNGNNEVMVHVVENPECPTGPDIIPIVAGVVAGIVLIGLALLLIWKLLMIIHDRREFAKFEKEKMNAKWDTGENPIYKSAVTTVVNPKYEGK
Integrin beta-1 (Homo sapiens) + Integrin alpha-4 (Homo sapiens), sequence (P13612 whole entry, looked up): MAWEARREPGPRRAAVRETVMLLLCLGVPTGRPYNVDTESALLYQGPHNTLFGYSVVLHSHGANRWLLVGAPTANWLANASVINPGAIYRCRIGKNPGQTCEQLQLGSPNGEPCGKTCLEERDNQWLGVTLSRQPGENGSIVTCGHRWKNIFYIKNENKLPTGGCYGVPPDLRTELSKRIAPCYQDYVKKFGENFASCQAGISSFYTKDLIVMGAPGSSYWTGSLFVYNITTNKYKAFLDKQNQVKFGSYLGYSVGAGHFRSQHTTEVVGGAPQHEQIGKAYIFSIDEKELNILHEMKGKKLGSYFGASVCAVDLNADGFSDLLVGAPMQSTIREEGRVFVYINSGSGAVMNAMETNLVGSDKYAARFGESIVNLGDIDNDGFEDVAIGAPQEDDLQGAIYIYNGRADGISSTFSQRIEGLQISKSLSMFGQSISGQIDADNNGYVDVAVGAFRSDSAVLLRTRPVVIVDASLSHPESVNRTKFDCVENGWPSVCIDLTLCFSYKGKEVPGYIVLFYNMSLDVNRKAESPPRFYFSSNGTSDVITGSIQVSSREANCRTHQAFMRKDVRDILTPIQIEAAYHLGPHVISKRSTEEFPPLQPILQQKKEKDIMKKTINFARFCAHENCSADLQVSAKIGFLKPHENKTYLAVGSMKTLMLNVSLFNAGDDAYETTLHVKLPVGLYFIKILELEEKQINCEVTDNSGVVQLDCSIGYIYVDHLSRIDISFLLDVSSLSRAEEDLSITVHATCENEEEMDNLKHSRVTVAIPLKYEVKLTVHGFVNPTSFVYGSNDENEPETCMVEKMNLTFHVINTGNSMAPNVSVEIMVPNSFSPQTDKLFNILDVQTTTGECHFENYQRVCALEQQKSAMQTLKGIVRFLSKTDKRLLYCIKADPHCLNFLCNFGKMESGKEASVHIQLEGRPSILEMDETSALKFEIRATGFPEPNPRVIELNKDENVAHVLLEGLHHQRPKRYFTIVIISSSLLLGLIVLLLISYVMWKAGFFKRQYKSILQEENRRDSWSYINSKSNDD
Beta-2 adrenergic receptor (Homo sapiens), sequence (P07550 whole entry, looked up): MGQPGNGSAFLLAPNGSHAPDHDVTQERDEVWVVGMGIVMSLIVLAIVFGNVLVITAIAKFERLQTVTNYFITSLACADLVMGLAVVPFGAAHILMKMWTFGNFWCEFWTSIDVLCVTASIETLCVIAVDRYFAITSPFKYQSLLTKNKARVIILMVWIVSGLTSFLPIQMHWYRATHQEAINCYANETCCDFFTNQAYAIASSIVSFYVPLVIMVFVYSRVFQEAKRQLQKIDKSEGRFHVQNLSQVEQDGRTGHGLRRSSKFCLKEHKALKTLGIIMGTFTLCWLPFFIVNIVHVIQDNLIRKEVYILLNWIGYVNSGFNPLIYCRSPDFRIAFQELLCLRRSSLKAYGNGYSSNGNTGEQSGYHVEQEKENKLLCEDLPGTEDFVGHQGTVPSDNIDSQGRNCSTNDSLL
AP-2 complex subunit beta (Homo sapiens), sequence (P63010 whole entry, looked up, the tested form may be a part, one chain of several): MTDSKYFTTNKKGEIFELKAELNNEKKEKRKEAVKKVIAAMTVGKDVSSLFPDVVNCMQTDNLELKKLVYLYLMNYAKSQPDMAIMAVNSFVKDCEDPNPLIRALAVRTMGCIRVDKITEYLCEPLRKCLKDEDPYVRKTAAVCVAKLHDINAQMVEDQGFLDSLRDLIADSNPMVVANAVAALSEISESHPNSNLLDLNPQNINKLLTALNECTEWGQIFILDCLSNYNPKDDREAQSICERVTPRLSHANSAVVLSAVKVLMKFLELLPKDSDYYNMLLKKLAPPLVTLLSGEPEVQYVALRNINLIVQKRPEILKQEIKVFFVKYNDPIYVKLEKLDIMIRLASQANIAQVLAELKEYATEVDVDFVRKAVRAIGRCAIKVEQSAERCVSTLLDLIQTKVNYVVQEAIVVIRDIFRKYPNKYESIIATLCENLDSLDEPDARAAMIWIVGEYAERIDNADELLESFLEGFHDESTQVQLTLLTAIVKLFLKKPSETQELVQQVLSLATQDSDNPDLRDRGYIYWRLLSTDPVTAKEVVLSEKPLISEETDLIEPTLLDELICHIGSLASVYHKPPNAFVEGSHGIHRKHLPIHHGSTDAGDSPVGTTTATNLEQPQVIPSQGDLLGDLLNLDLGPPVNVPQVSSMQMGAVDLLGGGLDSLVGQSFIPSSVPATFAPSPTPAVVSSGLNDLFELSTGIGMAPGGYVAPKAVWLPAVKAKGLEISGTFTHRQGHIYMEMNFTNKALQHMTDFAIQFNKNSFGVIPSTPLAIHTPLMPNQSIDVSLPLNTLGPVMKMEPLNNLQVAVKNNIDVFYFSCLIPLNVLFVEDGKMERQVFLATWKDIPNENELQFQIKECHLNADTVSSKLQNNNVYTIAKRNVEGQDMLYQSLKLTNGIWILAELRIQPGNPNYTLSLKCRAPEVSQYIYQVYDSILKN

As for `CC1(C)C(=O)OC(/C=C\c2ccccc2)C(C)(C)C1=O` (stereo not given), in [1], the percent of DMSO control GFP is 98.4% (inactive). For the same compound, the GFP response vs DMSO in [2] is 101% (inactive); in [4] it was 112% (inactive). In addition, the percent response of DMSO control in experiment [3] is 95.7% (inactive). In addition, the GFP response, % of DMSO in [5] was 107% (inactive). The compound also gave a double positive events in experiment [6] of 64.8%. The vesicle binding response in experiment [6] was 160% (inactive). Besides, the inhibition is 1.44% (inactive) in experiment [7], 6.83% (inactive) in experiment [11] and 3% (inactive) in [15]. In addition, the superoxide response (% of plate) in [8] is 80.2% (inactive). For the same compound, the aptamer binding inhibition in experiment [9] is 6% (inactive). In addition, the response in experiment [10] was -19.9% (inactive); in experiment [12], -6.88% (inactive). Besides, the binding (% of control) in experiment [13] is 97.3% (inactive). Also, the efflux inhibition (fraction of control) in experiment [14] was -0.09 (inactive). For the same compound, the differentiation response in [16] was 4.86% (inactive).

In the case of `CCCc1cc(C(N)=S)ccn1`, the percent of DMSO control GFP in experiment [1] is 96.9% (inactive). Further, the GFP response vs DMSO in experiment [2] is 99.6% (inactive); in experiment [4] it was 91.4% (inactive). In addition, in experiment [3], the percent response of DMSO control is 101% (inactive). In addition, in experiment [5], the GFP response, % of DMSO is 93.1% (inactive). In experiment [6], this compound showed a double positive events of 60.4%. Also, the vesicle binding response in [6] is 190% (inactive). Moreover, the inhibition in experiment [7] is 0.94% (inactive); in experiment [11] it was 7.42% (inactive); in experiment [15], -25% (inactive). Besides, the superoxide response (% of plate) in experiment [8] is 97% (inactive). Further, the aptamer binding inhibition in experiment [9] is 2% (inactive). Further, the figures for the response in [10] and in experiment [12] were -5.23% (inactive) and -1.93% (inactive), respectively. The binding (% of control) in experiment [13] was 97.6% (inactive). In addition, the efflux inhibition (fraction of control) in [14] was -0.28 (inactive). The differentiation response in [16] is -18.4% (inactive).

`COc1ccc(C(=O)COc2ccc(F)cc2)c(O)c1`: the percent of DMSO control GFP in experiment [1] was 106% (inactive). Besides, the results for the GFP response vs DMSO in [2] and in experiment [4] were 98.3% (inactive) and 96% (inactive), respectively. In [3], the percent response of DMSO control was 106% (inactive). The GFP response, % of DMSO in experiment [5] was 97.6% (inactive). Moreover, the double positive events in experiment [6] stood at 60.6%. Further, the vesicle binding response in experiment [6] was 253% (inactive). In addition, the inhibition in experiment [7] is -7.72% (inactive); in experiment [11] it was 1.75% (inactive); in experiment [15], 1% (inactive). Besides, in experiment [8], the superoxide response (% of plate) is 86.7% (inactive). Also, in [9], the aptamer binding inhibition is 1% (inactive). The values for the response in experiment [10] and in experiment [12] were -9.67% (inactive) and 2.77% (inactive), respectively. The binding (% of control) in [13] was 94.5% (inactive). For the same compound, the efflux inhibition (fraction of control) in experiment [14] was -0.04 (inactive). In addition, the differentiation response in experiment [16] is 1.22% (inactive).

As to `CC(C)CC(NC(=O)c1cccc(Cl)c1)C(=O)O` (stereo not given), the percent of DMSO control GFP in experiment [1] is 94.6% (inactive). Further, the GFP response vs DMSO in experiment [2] is 102% (inactive); in experiment [4] it was 129% (inactive). In [3], the percent response of DMSO control is 94.8% (inactive). Further, the GFP response, % of DMSO in experiment [5] was 101% (inactive). This compound showed a double positive events in [6] of 60.5%. Further, the vesicle binding response in experiment [6] was 207% (inactive). The inhibition is -7.25% (inactive) in [7], 14.1% (inactive) in [11] and 2% (inactive) in experiment [15]. Further, the superoxide response (% of plate) in experiment [8] was 113% (inactive). In addition, the aptamer binding inhibition in [9] was 0% (inactive). The response in experiment [10] is -14.8% (inactive); in [12], 1.45% (inactive). For the same compound, the binding (% of control) in [13] is 98% (inactive). Moreover, the efflux inhibition (fraction of control) in experiment [14] is -0.13 (inactive). In addition, the differentiation response in experiment [16] was -5.6% (inactive).

Regarding `COc1ccc(Cc2noc(CN(C)CC3(N4CCOCC4)CCCCC3)n2)cc1OC`, in experiment [1], the percent of DMSO control GFP was 94.3% (inactive). Further, the GFP response vs DMSO in experiment [2] was 99.7% (inactive); in experiment [4] it was 95.9% (inactive). Also, the percent response of DMSO control in experiment [3] was 106% (inactive). The GFP response, % of DMSO in experiment [5] was 98.3% (inactive). The same compound came in with a double positive events in [6] of 60.5%. In experiment [6], the vesicle binding response was 80.5% (inactive). In addition, the figures for the inhibition in [7], in experiment [11] and in [15] were 2.93% (inactive), -7.18% (inactive) and 36% (inactive), respectively. Moreover, in [8], the superoxide response (% of plate) was 108% (inactive). Moreover, in [9], the aptamer binding inhibition was 2% (inactive). For the same compound, the response in experiment [10] was 8.59% (inactive); in experiment [12] it was 2.83% (inactive). Moreover, in [13], the binding (% of control) was 102% (inactive). Also, the efflux inhibition (fraction of control) in experiment [14] was 0.22 (inactive). Further, the differentiation response in experiment [16] is -10.4% (inactive).
